Results from PubChem BioAssay (Tox21).
Values joined by “and” are separate entries in the source; they are usually repeats but may differ in a detail not shown here. Identical values can stand only once. Inconclusive results are not listed. Some compounds were tested as several samples or in several runs, with calls that do not always agree. Active and inactive are the calls of the source. Calls follow the shape of the dose curve; as a rule, active = well fitted cell-killing curve with a large enough effect in the repeat runs; inconclusive = weak or mixed curves, or effect the other way; inactive = no such curve, though single readings can be large or run the other way.

assay: qHTS assay for identifying genotoxic compounds that show differential cytotoxicity against isogenic chicken DT40 cell lines with known DNA damage response pathways - Rev3 mutant cell line (AID 743014); conditions: chicken DT40 Rev3-/- viability, CellTiter-Glo, 40 h; series mostly up to 68.4 µM; activity, negative = cytotoxicity: at the top concentration; also: nearly all actives have a fitted effect of over 55% in size
Description: National Center for Advancing Translational Sciences [NCATS]
NIH Chemical Genomics Center [NCGC]
U.S. Environmental Protection Agency [EPA]
National Institutes of Environmental Health Sciences [NIEHS]
National Toxicology Program [NTP]
U.S. Food and Drug Administration [FDA]
DNA repair pathways play a critical role in cellular homeostasis by repairing DNA damage induced by endogenous processes and xenobiotics. Isogenic chicken DT40 cell lines deficient in different DNA repair pathways can be used to identify genotoxic compounds and aid in characterizing the nature of the DNA damage induced. Two DNA repair-deficient cell lines with disrupted genes, Rad54/Ku70 or Rev3, were used to screen the Tox21 10K compound library. Possible genotoxicity was based on the presence of a significant increase in cytotoxicity in one or more of the DNA repair-deficient cell lines compared to that observed in the parental DNA repair-proficient cell line. CellTiter Glo viability assay (Promega, Madison, WI) was used to measure cell viability in these cells after compound treatment. This assay includes the data from the Rev3 mutant cell line.
Tox21 Assay Protocol Summary:
300 DT40 mutant cells in 5 uL/well were dispensed into white, solid-bottom 1536-well plates using a Multidrop Combi (ThermoFisher Scientific, Waltham, MA) dispenser. After the assay plates were incubated at 37 C/5% CO2 for approximately 0.5 hour, 23 nL of compounds dissolved in DMSO, positive controls or DMSO only was transferred into the assay plate by a pintool work station (Kalypsys, San Diego, CA). The assay plates were incubated at 37 C/5% CO2 for 40 hours. After 5 uL per well of CellTiter-Glo reagent was added into each well of the assay plates, the plates were incubated for 30 min at room temperature and the luminescence intensity of the plates was measured using a ViewLux (PerkinElmer, Shelton, CT) plate reader.
% is scaled to controls: 0 for no effect and ±100 for the full control effect; potency is read from the fitted curve at half-maximal effect.

| Compound | activity, negative = cytotoxicity | Potency |
| --- | --- | --- |
| C1CCNCC1 | 0.888% [at 95 µM] (inactive) |  |
| O=C(O)C(O)C(O)C(=O)O (stereo not given) | -2.09% (inactive) |  |
| c1ccc2c(c1)-c1cccc3cccc-2c13 |  | inactive and 61.1 µM (active) |
| OCC1CO1 (stereo not given) |  | inactive |
| CCC1(C2=NCCN2)Cc2ccccc2O1 (stereo not given) |  | 5.31 µM (active) |
| FC(F)OC(F)(F)C(F)Cl (stereo not given) |  | inactive |
| CN(C1CCCCC1)C1CCCCC1 |  | 9.69 µM (active) |
| C[C@]12C=CC3=C4CCC(=O)C=C4CC[C@H]3[C@@H]1CC[C@@H]2O |  | 68.1 µM (active) |
| O=C(NC(=O)c1cc(F)c(F)cc1Cl)Nc1cc(F)ccc1N1CCC(C(=O)O)CC1 | 5.42% (inactive) |  |
| CCc1ccccc1N | -0.238% (inactive) |  |
| CC(Cc1ccccc1)NCc1ccccc1Cl (stereo not given) |  | 15 µM (active) |
| CC(C)(C)c1ccc(CCOc2ncnc3ccccc23)cc1 | -11.7% (inactive) |  |
| C=CCOC(=O)C(C)(C)OC(=O)c1cc(-n2c(=O)cc(C(F)(F)F)n(C)c2=O)ccc1Cl |  | 30 µM (active) |
| CN(C)N | -0.499% (inactive) |  |
| CCCC[N+](CCCC)(CCCC)CCCC |  | 3.85 µM (active) |
| C#C[C@]1(O)CC[C@H]2[C@@H]3CCC4=CC(=O)CCC4=C3C=C[C@@]21CC |  | 13.3 µM (active) |
| C=CC(=O)NC(C)(C)CC(C)=O |  | 54.5 µM (active) |
| CC(=O)NNc1ccccc1 |  | 2.15 µM (active) |
| CCOP(=O)(SC(C)CC)N1CCSC1=O (stereo not given) | -22% (inactive) |  |
| CC(O)CN1CCN(CC(=O)[O-])CCN(CC(=O)[O-])CCN(CC(=O)[O-])CC1.[Gd+3] (stereo not given) |  | inactive |

| Compound | activity, negative = cytotoxicity | Potency |
| --- | --- | --- |
| CNC(=O)Oc1cccc(N=CN(C)C)c1 |  | 54.5 µM (active) |
| O=C1CC[C@@]2(O)[C@H]3Cc4ccc(O)c5c4[C@@]2(CCN3CC2CC2)[C@H]1O5 | 0.131% (inactive) |  |
| OC[P+](CO)(CO)CO |  | inactive |
| CCCCC(CC)COC(=O)c1c(Br)c(Br)c(Br)c(Br)c1C(=O)OCC(CC)CCCC (stereo not given) | -11.8% (inactive) |  |
| CCCSP(=S)(OCC)Oc1ccc(SC)cc1 (stereo not given) |  | 15.4 µM (active) |
| CCCCCCCCCCCCN=C(N)N |  | 1.89 µM (active) |
| CCCCCCCCn1sccc1=O |  | 2.17 µM (active) and 719 nM (active) |
| O=C(NCNC(=O)NC1C(=O)NC(=O)N1CO)NC1C(=O)NC(=O)N1CO (stereo not given) |  | inactive |
| Cc1cnc(C2=NC(C)(C(C)C)C(=O)N2)c(C(=O)O)c1 (stereo not given) | -8.22% (inactive) |  |
| CCCCCCCCCCCCN(C)C | -29% (inactive) |  |
| CCOC(=O)c1cn2nc(OP(=S)(OCC)OCC)cc2nc1C |  | 48.6 µM (active) |
| CCOC(=O)C1OC1(C)c1ccccc1 (stereo not given) |  | inactive |
| O=C(O)COc1cc(Cl)c(Cl)cc1Cl |  | inactive |
| CCC1CCC(=O)O1 (stereo not given) | -26.2% [at 95 µM] (inactive) |  |
| CCOP(=S)(OCC)SCSc1cc(Cl)ccc1Cl | -11.8% (inactive) |  |
| CCCCC(CC)CO[N+](=O)[O-] (stereo not given) | 6.44% (inactive) |  |
| C=CCc1ccccc1O | -0.249% (inactive) |  |
| CCCCC1C(=O)NC(=O)N(C2CCCCC2)C1=O (stereo not given) | 0.948% (inactive) |  |
| Clc1ccc2ccccc2c1 | 1.5% [at 95 µM] (inactive) |  |
| COC1=CC(=O)O[C@@H](/C=C/c2ccc3c(c2)OCO3)C1 | -12.1% (inactive) |  |
